In the library only some 19% were active in any assay of this set; here they are far more common.
IL1B secr inh – blocks inflammasome-driven IL-1 beta release; activity change, % at 57.5 µM; THP-1 LPS/ATP IL-1B secretion, AlphaLISA, 16 h; active compounds read low; AID 743279; actives 4.7% (n = 360,000); in the data active = activity change below about -50%; inconclusive = mostly about -30% to -49%
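THP-1 cells pretreated 1 hr with compounds (up to 57.5 uM final), then stimulated with LPS (250 ng/mL final) plus ATP (1.25 mM final); secreted IL-1B measured by AlphaLISA after 16 hr, decreased signal indicating inhibition.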
ELG1 DNA repair – ELG1-dependent DNA repair inhibition; Potency, µM (top dose mostly 46.1 µM), usual class: inhibitors; HEK293T ELG1-luciferase reporter, luminescence, 16 h; DNA damage induced by 5-fluorouridine; actives 2.3% (n = 330,000); AID 504467; also: nearly all actives have a fitted effect of over 55% in size
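HEK293T cells expressing luciferase-tagged ELG1 (2,000/well) received 5-Fluorouridine plus compound or DMSO for 16 hr at 37 °C. Luciferase was read by ONE-Glo luminescence after 30 min at room temperature.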
TDP1 cell CPT – growth inhibition of DT40 Tdp1-/-;hTDP1 cells with camptothecin (screen for TDP1 inhibitors). chicken DT40 Tdp1-/-;hTDP1 cells + 20 nM CPT, ATP luminescence, 48 h. Potency, µM (doses to about 46.2 µM), most hits filed as inhibitors. actives 12% (n = 420,000). AID 686979; also: nearly all actives have a fitted effect of over 55% in size
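Cell growth measured by CellTiter-Glo luminescence after a minimum 48 h, 37 C compound exposure with 20 nM CPT in Tdp1-knockout DT40 cells stably expressing hTDP1, seeded 400/well; qHTS titration format.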
TDP1 block – inhibitors of human tyrosyl-DNA phosphodiesterase TDP1; actives 0.28% (n = 350,000); Potency, µM (titrated, usually from 130 µM), hits mostly inhibitors; recombinant TDP1, AlphaScreen DNA substrate cleavage; Q9NUW8; AID 485290; also: nearly all actives have a fitted effect of over 40% in size
Target sequence (Q9NUW8 whole entry, looked up): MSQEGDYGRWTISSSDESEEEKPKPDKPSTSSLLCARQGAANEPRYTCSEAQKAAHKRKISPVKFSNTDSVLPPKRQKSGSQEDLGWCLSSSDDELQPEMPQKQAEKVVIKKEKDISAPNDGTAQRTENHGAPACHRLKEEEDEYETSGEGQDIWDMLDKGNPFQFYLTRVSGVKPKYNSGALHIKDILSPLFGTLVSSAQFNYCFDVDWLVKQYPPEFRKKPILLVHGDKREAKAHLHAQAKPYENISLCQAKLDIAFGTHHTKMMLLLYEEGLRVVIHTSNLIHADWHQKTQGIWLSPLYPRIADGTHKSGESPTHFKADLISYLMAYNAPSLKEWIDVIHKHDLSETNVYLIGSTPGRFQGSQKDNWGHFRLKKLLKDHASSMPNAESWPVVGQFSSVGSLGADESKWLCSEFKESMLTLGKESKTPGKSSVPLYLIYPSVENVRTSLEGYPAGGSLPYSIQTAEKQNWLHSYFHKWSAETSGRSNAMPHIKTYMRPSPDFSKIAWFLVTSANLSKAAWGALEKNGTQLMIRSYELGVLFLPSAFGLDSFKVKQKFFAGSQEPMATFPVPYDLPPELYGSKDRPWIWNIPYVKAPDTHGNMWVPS
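Tdp1 1 nM final; 15 min RT w/ cpd; substrate 15 nM, 5 min; beads 10 ug/ml, 10 min; AlphaScreen read. Neg ctrl: no enzyme.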
DT40 TDP1 no CPT – qHTS for Inhibitors of human tyrosyl-DNA phosphodiesterase 1 (TDP1): qHTS in cells in absence of CPT | actives 15% (n = 420,000) | AID 686978, 2013 | DT40 Tdp1-/- hTDP1 cells, no CPT, ATP luminescence, 48 h | Potency, µM (titrated, usually from 46.2 µM), actives largely listed as inhibitors; also: nearly all actives have a fitted effect of over 55% in size
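DT40 Tdp1-/-;hTDP1 cells, no CPT (DMSO vehicle only), 400 cells/well; compounds pin-transferred; ≥48 hr, 37 °C; CellTiter-Glo 30 min RT dark, luminescence read.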
Giardia kill – kills Giardia lamblia; Giardia lamblia trophozoite viability; activity change, % at 7.66 µM, hits read low; actives 0.15% (n = 340,000); AID 540267; in the data active = activity change below about -80%; inconclusive = between about -30% and that limit;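 also: parasites exposed to compound for two days anaerobically before the ATP read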
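Compounds were tested on trophozoites seeded at 100 cells/well and held 48 hrs at 37 deg C anaerobically. An ATP-based luminescent kit measured the remaining live cells.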
Hits are given with their value; - = inactive; ? = inconclusive; . = no result shown; ! = not confirmed by another sample; [ ] = another dose, or the depositor's remark. Unless noted, calls follow the shape of the dose curve; as a rule, active = well fitted curve in the direction sought with a large enough effect; inconclusive = small, poorly fitted or top-dose-only effect, or another doubt; inactive = no such curve, though single readings can be large; an effect the other way counts as inactive or inconclusive.

SMILES	IL1B secr inh	ELG1 DNA repair	TDP1 cell CPT	TDP1 block	DT40 TDP1 no CPT	Giardia kill
CCOc1ccccc1N1CCN(C(=O)c2cc(S(=O)(=O)N(C)C)ccc2N2CCCC2)CC1	-	?	?	-	?	-
CN(Cc1ccco1)C(=O)c1c[nH]c2ccc(S(=O)(=O)Nc3ccc4c(c3)OCCO4)cc2c1=O	-	-	-	-	-	-
Cc1cnc(NC(=O)CCCc2nc3ccccc3s2)s1	-	?	15µM	-	23µM	-
CCN(Cc1ccncc1)Cc1ccc(Br)cc1	-	-	-	.	?	-
Cc1cc(N2CCN(C)CC2)nc2ccc(NC(=O)c3ccccc3F)cc12	-56	?	18µM!	-	?	-
CCC(CO)[n+]1c(C)cc(/C=C2\Sc3ccccc3N2Cc2ccccc2)cc1C (stereo unspecified)	-104	?	2.3µM	-	2.3µM	-
Cc1cc(F)ccc1NC(=O)C1CCCN(C(=O)c2cnn(-c3ccccc3)c2-n2cccc2)C1 (stereo unspecified)	.	.	?	-	?	.
Cc1ccc(C(=O)N2CCN(c3cccc(C)c3C)CC2)o1	-	-	16µM	-	?	-
c1cncc(OC2CCN(Cc3ccc4c(c3)CN(Cc3ccc5c(c3)OCO5)CCO4)CC2)c1	.	.	-[9.04 µM]	.	?	.
COC(=O)[C@@]12C[C@@H](CC(=O)NCC34CC5CC(CC(C5)C3)C4)C(=O)N(CCc3ccc(OC)c(OC)c3)C1=CCC(C)(C)C2	-98	.	16µM	.	15µM	.
CCOCCCNC(=O)c1cc2c(=O)[nH]c3ccccc3c2n1C	.	.	-	-	-	.
C=CCC1C=CC(Oc2ccc(OC)cc2)C(CO)O1 (stereo unspecified)	.	.	.	-[21 µM]	.	.
Cc1ccc(NC(=O)Cn2c(=O)n(CCCCCC(=O)NCc3ccc(F)cc3)c(=O)c3sccc32)cc1C	.	.	?	-	6.51µM	.
CCC12CN3CC(C)(CN(C1)C3c1c[nH]c3ccccc13)C2=O (stereo unspecified)	.	.	?	-	23µM	.
COc1ccc2c(c1)C(CC(C)=O)N(c1ccc(-c3cccs3)cc1)C(c1ccsc1)=C2 (stereo unspecified)	-	.	3.7µM	.	4.6µM	.
CC(C)OC(=O)c1ccc(COC(=O)c2cccc(-c3nnc(-c4ccccc4)o3)c2)cc1	-	?	-	-	?	-
CCn1c(-c2ccccc2F)nc2cc(NC(C)=O)cc(C(=O)N3CCNC(=O)C3CC(=O)OC)c21 (stereo unspecified)	.	.	-	.	-	.
Cc1sc(NC(=O)CN(CCc2ccccc2)C(=O)C2CC2)c(C(N)=O)c1C	-	?	?	-	?	-
c1ccc2c(N3CCOCC3)nc(-c3ccncc3)nc2c1	?	6.5µM	?	-	15µM	-
FC(F)(F)Sc1ccc(NC(=S)NCc2ccccc2)cc1	-88	-	?	-	21µM	-
CC1CCC(Nc2nc3c(-c4cccc(C(F)(F)F)c4)nnn3c3ccccc23)CC1 (stereo unspecified)	.	.	?	-	29µM	.
CN(C)c1cccc(C(=O)Nc2nc3ccc(S(=O)(=O)N4CCCC4)cc3s2)c1	.	.	6.5µM	-	8.2µM	.
COc1ccc(-c2nc(-c3ccccc3)nc(N3CCN(C)CC3)c2C#N)cc1	-	20.6µM	?	-	?	-
COc1ccc(C(=O)CSc2nnc3n2CCCN3C(=O)Nc2ccccc2)cc1	-	-	?	-	?	-
O=[N+]([O-])c1ccc(Cl)c(CN2CCN(c3ncc(Cc4ccccc4)cn3)CC2)c1	-	.	23µM	.	16µM	.
CCCOc1ccc(C2c3c(oc4ccccc4c3=O)C(=O)N2c2nnc(C(C)C)s2)cc1 (stereo unspecified)	.	.	-	-	-	.
CCOC(=O)c1cccc(NC(=O)Cn2c(=O)c3cccn3c3ccccc32)c1	.	.	?	-	?	.
Cc1ccc(Nc2nc(N)nc(CSc3nc4ccccc4s3)n2)cc1	-70	?	?	-	?	-
